Compound activity as filed in PubChem.
Shiga toxin inh – inhibitors of Shiga toxin in Vero cells | inhibition, % at 38.7 µM | AID 2315 | 290,000 compounds, 9.2% hits | Vero cells, Shiga toxin protein synthesis inhibition reporter; in the data active = inhibition mostly above about 28%, no sharp cut-off; inactive = mostly below about 43%
Pf growth 96h – P. falciparum growth inhibition at 96 hour, primary screen for plastid delayed-death inhibitors; 320,000 compounds, 6.9% hits; AID 504834; P. falciparum luciferase reporter growth, 96 h; Potency, µM (series often up to 28.7 µM), actives largely listed as inhibitors
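Erythrocytes infected with luciferase-expressing P. falciparum were dispensed at 2% hematocrit and 0.05% parasitemia (final), then incubated with compounds 96 hours at 37 C in 5% CO2. Luminescence after detection reagent addition reported growth.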
CHX counter – counter-screen hit for Shiga toxin inhibitors, cycloheximide; max response, %; 300,000 compounds, 12% hits; cell reporter, cycloheximide protein synthesis inhibition counterscreen; AID 2314; in the data active = max response mostly above about 13%, no sharp cut-off; inactive = mostly below about 14%; note: read at 38.3 µM for the half of the compounds with a filed dose
Pf growth 48h – P. falciparum growth inhibition at 48 hours (one generation). P. falciparum luciferase growth in erythrocytes, 48 h. Potency, µM (series often up to 28.7 µM), hits mostly inhibitors. 310,000 compounds, 5.9% hits
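Luciferase-expressing parasites in RBCs, 2% Hct / 0.1% parasitemia final; RPMI 1640 + 0.5% Albumax; 37 C, 5% CO2, one generation; luminescence read-out, lower signal = inhibition.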
NS1 function inh – inhibitors of influenza NS1 protein function; Potency, µM (top dose mostly 46.1 µM); 270,000 compounds, 0.4% hits; calls by dose curve; note: actives are rising curves; nearly all actives have a fitted effect of over 50% in size
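S. cerevisiae expressing influenza A NS1, grown in glucose, washed, then diluted 1:100 into pH 6.0 -URA galactose medium with 23 nl compound. Growth recovery read as OD600; NS1-free strain serves as control.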
Large screens that a line does not name were inactive. Rows were chosen to be rich in hits. Some 21% of all compounds tested hit in one or more screens of this group. Unless noted, calls come from the whole dose curve; as a rule, active = well fitted inhibition curve with a large enough effect; inconclusive = small, poorly fitted or top-dose-only effect, or another doubt; inactive = no such curve, though single readings can be large or run the other way.

COc1cccc(OC)c1C1=Nn2c(nnc2-c2ccccc2C)SC1	none (no result: Pf growth 96h, Pf growth 48h, NS1 function inh)
CN(C(=O)c1ccc(OCC=C(c2ccccc2)c2ccccc2)cc1)c1ccccc1I	none (no result: Pf growth 96h, Pf growth 48h, NS1 function inh)
CCCCCc1cc(O)c2c(C)cc(=O)oc2c1	CHX counter 12.9, Pf growth 48h 2.62µM
COc1ccccc1CC(=O)Nc1cc(C)ccn1	Shiga toxin inh 103, Pf growth 96h inconclusive, CHX counter 45
O=C(COC(=O)c1cccnc1)Nc1cccc(Cl)c1	Pf growth 96h 4.7µM
CC1=C(C(=O)OC(C)C)C(c2cncc(-c3ccc(F)cc3)c2)C(C#N)=C(N)O1 (centres undefined)	Pf growth 96h inconclusive, Pf growth 48h inconclusive
CC(=O)Nc1ccc(Sc2ccccc2C(=O)O)cn1	Pf growth 96h inconclusive
Cc1cc(OCc2cc(C(=O)NC3CCC3)no2)cc(C)c1Cl	Pf growth 48h inconclusive
CCOC(=O)c1c(C)[nH]c(C2=NNC(=Nc3ccccc3)SC2)c1C	Shiga toxin inh 30, Pf growth 96h 3.7µM, CHX counter 20, Pf growth 48h 3.3µM
Nc1ccc(/C=C/c2ccc(N)cc2S(=O)(=O)O)c(S(=O)(=O)O)c1	none (no result: Shiga toxin inh, CHX counter, NS1 function inh)
Cc1cc(C)nc(N/N=C/c2ccccc2)n1	none
CCOC(=O)C1CCC(CN(Cc2ccccc2)S(=O)(=O)c2ccc([N+](=O)[O-])cc2)CC1 (centres undefined)	none
COC(=O)c1ccc2c(=O)n(Cc3ccco3)c(SCC(=O)Nc3ccccc3Cl)nc2c1	Pf growth 96h inconclusive
CCOC(=O)c1c(C)[nH]c(C2=NNC(=Nc3ccc(OCC)cc3)SC2)c1C	Pf growth 96h 15µM, CHX counter 13, Pf growth 48h inconclusive
CCc1cc2c3c(c(=O)oc2cc1O)CCCC3	Pf growth 48h inconclusive (no result: Pf growth 96h)
Cc1cccc(C(=O)N2CCC(Cc3ccccc3)CC2)c1[N+](=O)[O-]	Pf growth 96h 0.93µM
CCOc1ccc(/C=N/NC(=O)CC(=O)Nc2ccc(Cl)c(Cl)c2)cc1	Pf growth 96h inconclusive
Cc1cccc(N(Cc2ccccc2)C(=O)c2cccc(S(=O)(=O)N3CC(C)OC(C)C3)c2)c1 (centres undefined)	Pf growth 96h inconclusive, Pf growth 48h 13µM (no result: Shiga toxin inh, CHX counter, NS1 function inh)
COc1ccc(CNC(=O)CC2Sc3ccccc3NC2=O)cc1 (centres undefined)	none
C[N+]1(C)[C@@H]2CC[C@H]1CC(OC(=O)C(c1ccccc1)c1ccccc1)C2 (some centres undefined)	Pf growth 96h 3.3µM, Pf growth 48h 2.3µM
Cc1ccc(NCc2ccccc2O)c(C)c1	Shiga toxin inh 48, CHX counter 20 (no result: NS1 function inh)
CC(C)NC(=O)C1(c2ccccc2)CC1(Cl)Cl (centres undefined)	none
COc1ccccc1CNS(=O)(=O)c1ccc(-n2cnnn2)c(OC)c1	Pf growth 96h 9.3µM
Cc1ccc(Nc2ncnc(N)n2)cc1	Shiga toxin inh 50, CHX counter 36
Cc1sc(NC(=O)CCl)c(C(=O)c2ccccc2)c1C	CHX counter 12, Pf growth 48h 13µM
CCCCN(CCCC)Cc1ccc(C(=O)NNC(=O)Nc2ccc(F)cc2)o1	none (no result: NS1 function inh)
Cc1ccc(NC(=O)COC(=O)COc2cccc3c2OC(C)(C)C3)cc1S(=O)(=O)N1CCOCC1	none (no result: Shiga toxin inh, CHX counter, NS1 function inh)
Nc1cc(-c2ccc(Br)cc2)nn1Cc1ccccc1	Shiga toxin inh 91, CHX counter 54, NS1 function inh inconclusive
CCOc1ccc(OCc2ccc(C(=O)Nc3cccnc3)cc2)cc1	none (no result: Shiga toxin inh, CHX counter, NS1 function inh)
CCOC(=O)c1cnc(SCCc2ccccc2)nc1N	Shiga toxin inh 97.0, CHX counter 35.2
Cc1cc(C)nc(N/N=C/c2ccccc2Cl)n1	Shiga toxin inh 94.2, CHX counter 58.8
O=C(COC(=O)CC1Sc2ccccc2NC1=O)NCc1ccccc1 (centres undefined)	Pf growth 96h inconclusive, Pf growth 48h 13µM (no result: Shiga toxin inh, CHX counter, NS1 function inh)
COCC(=O)Nc1nc(-c2ccc(C)cc2)c(C)s1	Shiga toxin inh 34.5, CHX counter 13.5
NC1=NC[C@@H](Cc2ccc(O)cc2)N1CCc1cccc(F)c1	Pf growth 96h 1.9µM, Pf growth 48h 10µM
Cc1ccc(NC(=O)c2ccc(COc3ccccc3[N+](=O)[O-])o2)nc1	none (no result: Shiga toxin inh, CHX counter, NS1 function inh)
Clc1ccc(SCc2csc(N3CCOCC3)n2)cc1	Shiga toxin inh 54, CHX counter 33
CC(Oc1ccc(Cl)cc1Cl)C(=O)Nc1ncccn1 (centres undefined)	Pf growth 96h inconclusive, CHX counter 22 (no result: Pf growth 48h)
Cc1ccc2nc(NC(=O)CN3CCOCC3)sc2c1	Shiga toxin inh 64.0, CHX counter 32.8
COC(=O)c1ccccc1NC(=O)N1CCc2ccc(NC(=O)c3ccccn3)cc2C1	Pf growth 96h inconclusive, Pf growth 48h inconclusive
O=C(c1ccc(Br)o1)N1CCC(Cc2ccccc2)CC1	Pf growth 48h 13µM
Clc1cc(Cl)cc(C2=N[C@@H](Cc3ccccc3)CO2)c1	none (no result: Pf growth 96h, Pf growth 48h, NS1 function inh)
COc1cc2c(cc1OC)C(C(=O)NCCC(C)C)C1CCCCN1C2=O (centres undefined)	Pf growth 96h inconclusive
Cc1cc(NC(=O)CSc2nnc(-c3ccccc3)n2Cc2ccco2)no1	Pf growth 96h inconclusive, Pf growth 48h inconclusive
COc1ccc2c(c1)OC/C(=C/c1cccs1)C2=O	Shiga toxin inh 73, Pf growth 96h 2.9µM, CHX counter 44
O=C(CSc1nnc2scc(-c3ccccc3)n12)c1ccc2c(c1)OCCO2	Pf growth 96h 2.1µM (no result: Pf growth 48h)
O=C(OC1CCCCC1=O)c1ccc(F)c(S(=O)(=O)N2CCOCC2)c1 (centres undefined)	Pf growth 48h inconclusive (no result: Shiga toxin inh, CHX counter, NS1 function inh)
Cc1c(C(=O)OC2CCC(C)CC2)[nH]c2c1C(=O)CCC2 (centres undefined)	Shiga toxin inh 76.1, CHX counter 43.3
COC(=O)/C(=C\c1cc(OC)c(OC)c(OC)c1)c1nc2ccccc2[nH]1	CHX counter 22, Pf growth 48h inconclusive
O=C(NCCN1CCOCC1)c1cc(-c2ccc(Br)cc2)on1	none
COc1cc(CNc2cccc(C(=O)O)c2)cc(Br)c1OCC(=O)NC(C)(C)C	Pf growth 96h 12µM, NS1 function inh inconclusive
O=C(CSc1ccccc1Cl)c1ccco1	CHX counter 26
Cc1cc(N=Nc2c(O)c3ccccc3[nH]c2=O)ccc1N=Nc1ccc(C(=O)N(C)C)cc1	Pf growth 96h 2.08µM, Pf growth 48h 1.85µM
O=c1cc(-c2ccccc2)c2cc(Cl)ccc2[nH]1	none
Cc1cccc(NC(=O)COC(=O)Cc2cccc(C(F)(F)F)c2)c1C	none
O=C(O)c1nn(CCOc2ccccc2F)c(=O)c2ccccc12	CHX counter 12.0
COc1ccc(N(CC(=O)NC2CCCC2)C(=O)Cn2nnc(-c3ccc(C)cc3)n2)cc1OC	Pf growth 96h 10µM, Pf growth 48h inconclusive
Nc1ccc(C23CC4CC(CC(C4)C2)C3)cc1	none (no result: NS1 function inh)
